Assay results from PubChem BioAssay (NCI).
The panel holds about 83,000 compounds, 20% with a hit somewhere; the sample as a whole holds those more often.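 48-hour exposure, single concentration, 96-well plates; percent growth endpoint where 0 means no net growth. Active: below 10.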 Unmarked numbers belong to inactive results. The source made the active and inactive calls.

How the values were obtained:
Assay in all cases: NCI-60 one-dose screen, 48 h (100 = growth as untreated, 0 = no growth, -100 = all killed)
Conditions in all cases: 10 µM unless noted
SR leukemia = tested on: SR leukemia
RPMI-8226 leukemia = tested on: RPMI-8226 leukemia
OVCAR-8 ovarian = tested on: OVCAR-8 ovarian
OVCAR-5 ovarian = tested on: OVCAR-5 ovarian
OVCAR-4 ovarian = tested on: OVCAR-4 ovarian
SK-OV-3 ovarian = tested on: SK-OV-3 ovarian
IGROV1 ovarian = tested on: IGROV1 ovarian
OVCAR-3 ovarian = tested on: OVCAR-3 ovarian
HS 578T breast = tested on: HS 578T breast
NCI/ADR-RES ovarian = tested on: NCI/ADR-RES ovarian
T-47D breast = tested on: T-47D breast
BT-549 breast = tested on: BT-549 breast
MDA-MB-435 melanoma = tested on: MDA-MB-435 melanoma
SW-620 colon = tested on: SW-620 colon
MCF7 breast = tested on: MCF7 breast
HCC-2998 colon = tested on: HCC-2998 colon
KM12 colon = tested on: KM12 colon
HCT-116 colon = tested on: HCT-116 colon

SMILES | growth (SR leukemia) | growth (RPMI-8226 leukemia) | growth (OVCAR-8 ovarian) | growth (OVCAR-5 ovarian) | growth (OVCAR-4 ovarian) | growth (SK-OV-3 ovarian) | growth (IGROV1 ovarian) | growth (OVCAR-3 ovarian) | growth (HS 578T breast) | growth (NCI/ADR-RES ovarian) | growth (T-47D breast) | growth (BT-549 breast) | growth (MDA-MB-435 melanoma) | growth (SW-620 colon) | growth (MCF7 breast) | growth (HCC-2998 colon) | growth (KM12 colon) | growth (HCT-116 colon)
COc1cc(N=Nc2ccc(N)cc2)c(OC)cc1N=Nc1ccccc1.[Cl][Zn][Cl] | 93.2% | 90.9% | 98.8% | 96.4% | 92.3% | 96.5% | 47.6% | 99.8% | 107% | 95.8% | 88.2% | 93.5% | 98.7% | 105% | 85.6% | 98.9% | 105% | 
Cc1cc(NCc2cc(Nc3ccnc4cc(Cl)ccc34)ccc2F)nc(N2CCOCC2)n1 | -13% (active) | 29.4% | 36.3% | 76.5% | 7.29% (active) | 0.55% (active) | 49.7% | 16.1% | 16.5% | 25% | -54.8% (active) | 75.3% | -18.4% (active) | 32.5% | 6.18% (active) | 55.8% | 44% | 
COC(=O)[C@]12CC[C@@H](C)[C@H](C)[C@@H]1C1=CC[C@@H]3[C@@]4(C)C(C=O)=C[C@@](C)(COC(=O)c5ccco5)[C@@H]4C(=O)C[C@@]3(C)[C@]1(C)CC2 | 32.5% | 14.6% | 24.8% | 59.4% | 29.8% | 33.7% | 51.8% | 40.4% | 65.3% | 28.4% | 0.38% (active) | 12.9% | -10.1% (active) | 31.4% | 20.4% | 38.9% | 23.1% | 12.6%
COc1cc(/C=C/C(=O)c2c(C)nc3ccccc3c2C)ccc1OCCCN1CCN(C(=O)c2ccco2)CC1 | 64.8% | 31.4% | 73.5% | 95.5% | 25.2% | 107% | 76.6% | 97.9% | 82.1% | 55.6% | 67.7% | 86.3% | 61.6% | 68.3% | 75.4% | 46.5% | 98% | 
COc1cc(-c2nc(N3CCN(C)CC3)c3ccccc3n2)cc(OC)c1OC | 48.9% | 71.2% | 75.7% | 88.5% | 55.9% | 68.4% | 62.5% | 3.18% (active) | 41.1% | 10.3% | 65.3% | 84.7% | 0% (active) | 53.3% | 29.5% | 88.4% | 53.4% | 
COc1cccc(-c2nn(-c3ccccc3)cc2-c2ccnc(NCCCNC(=O)Nc3ccc(Cl)c(Cl)c3)c2)c1 | -32.8% (active) | -2.49% (active) | 1.46% (active) | 54.4% | 30.9% | 22.2% | 36.6% | 29.5% | -26.1% (active) | -20.3% (active) | -15% (active) |  | -36.3% (active) | 12% | 5.21% (active) | -61.8% (active) | -13.4% (active) | 2.97% (active)
COC(=O)[C@]12CC[C@@H](C)[C@H](C)[C@@H]1C1=CC[C@@H]3[C@@]4(C)C(C=O)=C[C@@](C)(CO)[C@@H]4[C@H](O)C[C@@]3(C)[C@]1(C)CC2 | -20.4% (active) | -10.1% (active) | -2.42% (active) | -19.7% (active) | -5.06% (active) | 3.19% (active) | 3.94% (active) | -91.9% (active) | -15.6% (active) | -10.2% (active) | -19.8% (active) |  | -16% (active) | -1.77% (active) | 3.73% (active) | -79.2% (active) | 1.71% (active) | -81.4% (active)
O=[N+]([O-])c1ccc(-c2cc(-c3ccc(Nc4nc(Nc5ccc(Cl)cc5)nc(Nc5ccc(Cl)cc5)n4)cc3)no2)cc1 | 14.5% | 34.7% | 99% | 70.7% | 31.4% | 107% | 92% | 241% | 99.9% | 75.3% | 97.2% | 103% | 103% | 96.6% | 83.1% | 78.2% | 105% | 83.7%
CC(C)(C)n1cc(-c2ccnc(NCCCNS(=O)(=O)c3ccccc3)c2)c(-c2ccccc2)n1 | 31.7% | 65.5% | 68.9% | 94% | 70.4% | 85.1% | 78.3% | 83.9% | 96% | 74.6% | 9.34% (active) |  | 82.1% | 77.1% | 62% | 78.1% | 71.9% | 57.5%
Cc1ccc(Cl)c(NS(=O)(=O)c2ccc(-c3cnc(C4CC4)o3)cc2)c1 | 15.7% | 18.8% | 28.1% | 26.4% | 48.3% | 44.5% | 27% | -1.26% (active) | 13.5% | 19.5% | 45% | 34.5% | -59.6% (active) | 18.6% | 12.4% | 26.8% | 16.5% | 13.8%
Clc1cc(Cl)cc(Nc2ccc3cc(OCCCN4CCOCC4)ccc3n2)c1 | 1.31% (active) | -2.42% (active) | 44.4% | 65.7% | 46.8% | 67.4% | 58% | 60% | 25% | 51% | 32% | 88.5% | 34.1% | -8.79% (active) | 8.56% (active) | -17.6% (active) | 8.59% (active) | 
CCN(CC)Cc1cccc(C(=O)OC)c1 | 95% | 91.8% | 99.6% | 94.1% | 101% | 89.4% | 102% | 111% | 109% | 102% | 88.3% | 93.1% | 101% | 101% | 90.9% | 102% | 102% | 
N#Cc1c(N)nn(C(=O)c2ccc(NC(=O)c3ccccn3)cc2)c1-c1ccc(Cl)cc1 | 50% | 43.6% | 18.4% | 62.7% | -2.76% (active) | 67.2% | 11.1% | 6.15% (active) | 28.6% | 28.5% | -16.7% (active) | 15.5% | 33.9% | 13.9% | 36.4% | 14.9% | -26.3% (active) | 12.4%
COc1ccc(-c2nc(SC(C)C)nc(NNC(N)=S)c2C#N)cc1 | 24.4% | 32.7% | 71.2% | 66% | 86.3% | 73% | 52.6% | 18.2% | 54.9% | 19.6% | 51.6% | 77.2% | -46.4% (active) | 22.2% | 30.7% | 63.7% | 39.2% | 75.1%
COC(=O)[C@]12CC[C@@H](C)[C@H](C)[C@@H]1C1=CC[C@@H]3[C@@]4(C)C(C=O)=C[C@@](C)(COC(C)=O)[C@@H]4[C@H](O)C[C@@]3(C)[C@]1(C)CC2 | -26.2% (active) | -17% (active) | -0.958% (active) | -28.3% (active) | 9.81% (active) | 6.14% (active) | 2.81% (active) | -85.7% (active) | -18.3% (active) | 2.88% (active) | -18.5% (active) | -19.8% (active) | -24.3% (active) | -59.4% (active) | -11.7% (active) | -71% (active) | -27.5% (active) | 
NC1=NCc2nc3ccccc3c(=O)n2C1 | 93.1% | 79.1% | 102% | 85.8% | 106% | 117% | 101% | 101% | 111% | 96.8% | 113% | 113% | 100% | 103% | 105% | 88.8% | 100% | 101%
COc1ccc(CN2C(=O)C(Cl)=C(Nc3cccc(C(F)(F)F)c3)C2=O)cc1 | 9.34% (active) | 42.6% | 42.5% | 55.1% | 47.6% | 75.8% | 36.1% | 62% | 57% | 38.9% | 60.8% | 26.3% | 25.5% | 28.8% | 29.5% | 53.2% | 70.2% | 
